Reference: PubChem BioAssay (NCATS)
Several values for one entry are separate records, joined by “and”; a condition that tells them apart may be missing. Equal values may be shown once. Inconclusive results are not listed. Activity calls are given as the source filed them. Calls come from the whole dose curve; as a rule, active = well fitted curve in the direction sought with a large enough effect; inconclusive = small, poorly fitted or top-dose-only effect, or another doubt; inactive = no such curve, though single readings can be large; an effect the other way counts as inactive or inconclusive.

Assays:
Tov112D = experiment: Primary qHTS to identify gynecologic anti-cancer compounds using libraries of approved drugs and bioactive compounds (AID 1345084); conditions: Gynecologic cancer cell panel viability, ATPlite luminescence, 48 h; series mostly up to 57.5 µM; note: nearly all actives have a fitted effect of over 55% in size
In short: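 48 h compound exposure at 37 C, 5% CO2; five-point qHTS. ATPlite luminescence readout of cell ATP.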

[1] = Drug repurposing screens with cells derived from glioblastoma tumor samples (AID 1345199); conditions: GBM patient neurospheres viability, ATP luminescence, 48 h; note: nearly all actives have a fitted effect of over 40% in size; note: potency is the fitted concentration of half-maximal effect
In short: (§1)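 Primary testing used CD133+ neurospheres from four GBM patients, seven concentrations, 48 h exposure and ATP-based viability; confirmation added three slower-growing patient lines.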

astro = experiment: as above; conditions: viability, ATP luminescence, 48 h; series mostly up to 45.9 µM
In short: as §1

[2] = at 45.9 µM (top of the series), tumour line B
[3] = at 45.9 µM (top of the series), tumour line D
[4] = at 46.1 µM (top of the series), tumour line C
[5] = at 46 µM (top of the series), tumour line A
% is set by controls: 0 for no effect and ±100 for the full control effect.

CC(C)(C)C(O)/C=C/c1ccc2c(c1)OCO2 (configuration not stated)
active: Potency ([1]; tumour line A) 15.8 µM
inactive: Potency (Tov112D) | activity, negative = cell killing [1, 2] -14.2% | activity, negative = cell killing [1, 3] -29.5% | activity, negative = cell killing [1, 4] 10.3% | Potency (astro)

CO/N=C(/C(=O)N[C@@H]1C(=O)N2C(C(=O)O)=C(Cn3nnc(C)n3)CS[C@H]12)c1csc(N)n1
inactive: Potency (Tov112D) | activity, negative = cell killing [1, 2] -1.74% | activity, negative = cell killing [1, 3] 2.54% | activity, negative = cell killing [1, 5] -14.3% | activity, negative = cell killing [1, 4] 9.89% | Potency (astro)

Nc1nnnn1-c1ccccc1
inactive: Potency (Tov112D) | activity, negative = cell killing [1, 2] -11.1% | activity, negative = cell killing [1, 3] -15.7% | activity, negative = cell killing [1, 5] -29.5% | activity, negative = cell killing [1, 4] 12.1% | Potency (astro)

CN1[C@@H]2CC[C@H]1CC(NC(=O)n1c(=O)[nH]c3ccccc31)C2 (some centres not stated)
active: Potency ([1]; tumour line A) 28.2 µM
inactive: Potency (Tov112D) | activity, negative = cell killing [1, 2] 3.71% | activity, negative = cell killing [1, 3] -10.2% | activity, negative = cell killing [1, 4] 9.49% | Potency (astro)

CC(C)=CCC/C(C)=C/CC/C(C)=C/CCC(=O)OC/C=C(\C)CCC=C(C)C
active: Potency ([1]; tumour line A) 35.5 µM
inactive: Potency (Tov112D) | activity, negative = cell killing [1, 2] -1.59% | activity, negative = cell killing [1, 3] -0.887% | activity, negative = cell killing [1, 4] -6.49% | Potency (astro)

O=C(CCCCC(=O)Nc1c(I)cc(I)c(C(=O)O)c1I)Nc1c(I)cc(I)c(C(=O)O)c1I
inactive: Potency (Tov112D) | activity, negative = cell killing [1, 2] 0.519% | activity, negative = cell killing [1, 3] -19.2% | activity, negative = cell killing [1, 5] -28.1% | activity, negative = cell killing [1, 4] 4.23% | Potency (astro)

Cc1ccc(O)cc1
inactive: Potency (Tov112D) | activity, negative = cell killing [1, 2] -22.9% and -5.16% | activity, negative = cell killing [1, 3] -8.77% and -8.54% | activity, negative = cell killing [1, 5] -10.9% | activity, negative = cell killing [1, 4] 8.95% and -5.08% | Potency (astro)
